Results on 28 compounds are retold here after PubChem BioAssay AID651815 (National Center for Advancing Translational Sciences (NCATS), 2012).

About 1,100 (52%) of roughly 2,100 compounds were called active. Roughly 29% stayed inconclusive and do not appear here. Calls come from the whole dose curve; as a rule, active = well fitted inhibition curve with a large enough effect; inconclusive = small, poorly fitted or top-dose-only effect; inactive = no such curve, though single readings can be large or run the other way. So high a share suggests a set chosen from earlier hits. This is one part of the list.
% is set by controls: 0 for no effect and ±100 for the full control effect; potency is the fitted concentration of half-maximal effect.

Chain of DNA dC->dU-editing enzyme APOBEC-3F (Homo sapiens) (Q8IUX4 whole entry, looked up): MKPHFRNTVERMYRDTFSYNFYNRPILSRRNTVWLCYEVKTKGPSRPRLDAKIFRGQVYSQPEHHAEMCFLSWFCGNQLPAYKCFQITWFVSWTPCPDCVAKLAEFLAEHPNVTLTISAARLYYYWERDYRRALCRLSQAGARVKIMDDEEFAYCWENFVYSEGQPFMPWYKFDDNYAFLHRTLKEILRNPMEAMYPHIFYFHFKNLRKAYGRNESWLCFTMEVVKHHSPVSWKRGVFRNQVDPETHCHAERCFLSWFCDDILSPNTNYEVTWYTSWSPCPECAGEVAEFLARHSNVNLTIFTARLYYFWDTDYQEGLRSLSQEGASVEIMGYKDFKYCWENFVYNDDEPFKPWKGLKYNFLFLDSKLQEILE

The experiment deals with DNA dC->dU-editing enzyme APOBEC-3F (Homo sapiens) (UniProt Q8IUX4). Nature of the experiment: qHTS for inhibitors of Vif-A3F interactions: Cherry picks counterscreen. Note: nearly all actives have a fitted effect of over 65% in size. As to conditions: HeLa A3F-eYFP/Vif cells, eYFP fluorescence, 24 h; series mostly up to 46.1 µM; activity, negative = inhibitor: at the top concentration. The gist of the method:
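Rescue of Vif-driven A3F-eYFP degradation read as cellular eYFP fluorescence after 24 h compound exposure (several concentrations) in stable HeLa cells; MG132 (2 mM stock) as positive control.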
Background: In qHTS, concentration-response curves come from the screen itself.
As to `COc1ccc2nccc(/C=C/c3ccc(N(C)C)cc3)c2c1`, the Potency is 23.1 µM (active).
For `CC(=O)c1cccc(-c2ccnc3c2CC(C(=O)NCC2CCOCC2)O3)c1` (stereo not drawn), the Potency was 4.44 µM (active).
Regarding `N#C/C(=C/c1ccc(N2CCCCC2)o1)c1cccc(F)c1`, the Potency was 4.11 µM (active).
On the same count and under the same terms, as for `COc1cc(CCC(=O)Nc2nnc(C)s2)cc(OC)c1OC`, the figure is 4.44 µM (active).
In the case of `CN1C(=O)/C(=C/c2ccccc2OCc2ccc(F)cc2)N(C)C1=S`, the “activity, negative = inhibitor” value is -14.7% (inactive).
For the compound `COc1cc(C2Oc3ccccc3C=C2[N+](=O)[O-])cc(OC)c1OC` (stereo not drawn), the Potency was 15.8 µM (active).
`CCSc1ncc(Cl)c(C(=O)N2CCN(c3ccccc3OC)CC2)n1`: the Potency was 2.06 µM (active).
As for `Cc1cc(C)c(C(=O)N(CCN(C)C)CC2CCCN(Cc3ccccc3F)C2)o1` (stereo not drawn), the “activity, negative = inhibitor” value was -1.53% (inactive).
For `C/C(=N\NC(N)=S)C12CC3CC(CC(C3)C1)C2`, the “activity, negative = inhibitor” value was -4.36% [at 36.9 µM] (inactive).
In the case of `COc1ccc(NS(=O)(=O)c2cc([N+](=O)[O-])ccc2N/N=C/c2c(C)[nH]c3ccccc23)cc1`, the Potency was 10.3 µM (active).
The same measure, in the same setting: to `Oc1ccc(/C=N\Nc2nncc(-c3ccccc3)n2)cc1` belongs 19.8 µM (active); to `CCOC(=O)/C=c1\s/c(=C\c2ccccc2C)c(=O)n1CC(=O)NCc1ccc2c(c1)OCO2`, 14 µM (active); to `COc1cc(/C=C/c2ccnc3ccccc23)ccc1N(C)C`, 23.1 µM (active).
Still for that read-out and setting: to `CC(NC(=O)c1ccc(Nc2nc3ccccc3n3nnnc23)cc1)c1ccccc1` (stereo not drawn) belongs 18.4 µM (active); to `CN(C)c1ccc(/C=C/c2ccnc3c(Cl)cccc23)cc1`, 9.2 µM (active).
Consider `COc1cc(SC)ccc1C(=O)N1CCN(c2ccccc2OC)CC1`, for which the Potency is 3.53 µM (active).
Same read-out and setting: to `O=C(NCc1ccccc1)C1Cc2c(-c3cccc(F)c3)ccnc2O1` (stereo not drawn) belongs 2.8 µM (active).
On the same count and under the same terms, to `CC(=O)c1cccc(-c2ccnc3c2CC(C(=O)Nc2ccc(Cl)cc2)O3)c1` (stereo not drawn) belongs 4.98 µM (active).
Consider `COc1ccc(N=Cc2c(O)c3ccccc3n2C(C)=O)cc1`, for which the Potency was 16.4 µM (active).
Still for that read-out and setting: to `N#CC1=C(N)Oc2cc(N)ccc2C1c1ccccc1F` (stereo not drawn) belongs 4.98 µM (active); to `Cc1ccc(/C=N/NC(=O)CCCOc2ccc(Cl)cc2Cl)cc1`, 4.98 µM (active).
Turning to `COc1ccc2oc(=N)c(C(=O)Nc3ccc(F)cc3)cc2c1`, the Potency was 7.31 µM (active).
With `COc1ccc2c(C)cc(SCC(=O)N(C)C3CCS(=O)(=O)C3)nc2c1` (stereo not drawn), the “activity, negative = inhibitor” value was -25.5% (inactive).
For the compound `Cc1cc(C)n(-c2nc3c(c(=O)[nH]c(=O)n3C)n2CC(O)COc2ccc(Cl)cc2Cl)n1` (stereo not drawn), the Potency was 2.23 µM (active).
With `CCN(CC)c1ccc(/C=C/c2cccc[n+]2C)c(OC)c1`, the Potency is 15.8 µM (active).
On to `CCN(CC)c1ccc(/C=C/c2ccncc2)cc1`, for which the Potency is 13 µM (active).
Consider `O=C(NC(=S)N1CCc2ccccc21)c1ccco1`, for which the “activity, negative = inhibitor” value was -3.14% (inactive).
As for `CN(C)c1ccc(/C=C/c2ccnc3ccccc23)c(N)c1`, the Potency was 8.2 µM (active).
